Compound activity deposited in PubChem by several laboratories.
This is a sample that favours compounds with a hit; in the whole collection about 1% have one here.
Cdc25B block: inhibitors of human Cdc25B phosphatase; recombinant Cdc25B, OMFP fluorescence Ex485/Em525; inhibition, %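 (compounds tested at 10 µM final in the well)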; 65,000 compounds, 0.1% hits; P30305; in the data active = inhibition above about 50%
Target sequence (P30305 whole entry, looked up): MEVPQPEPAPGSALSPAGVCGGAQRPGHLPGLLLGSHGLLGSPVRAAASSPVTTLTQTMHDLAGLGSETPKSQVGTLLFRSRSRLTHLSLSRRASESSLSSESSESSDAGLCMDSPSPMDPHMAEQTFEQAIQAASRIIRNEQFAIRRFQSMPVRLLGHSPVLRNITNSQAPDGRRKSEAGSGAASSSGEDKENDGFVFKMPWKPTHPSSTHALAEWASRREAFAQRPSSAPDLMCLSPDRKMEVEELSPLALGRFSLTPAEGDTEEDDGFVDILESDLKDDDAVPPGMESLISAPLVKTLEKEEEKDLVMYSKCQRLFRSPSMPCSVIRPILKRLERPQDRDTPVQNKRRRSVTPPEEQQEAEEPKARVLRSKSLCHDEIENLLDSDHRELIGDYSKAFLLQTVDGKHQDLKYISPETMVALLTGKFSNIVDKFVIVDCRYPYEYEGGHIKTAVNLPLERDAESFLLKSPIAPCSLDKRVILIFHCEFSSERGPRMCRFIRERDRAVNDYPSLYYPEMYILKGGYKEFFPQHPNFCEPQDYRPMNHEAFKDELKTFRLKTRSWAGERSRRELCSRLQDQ
JNK3 inh: JNK3 (human) kinase inhibition; AID 746; P53779; inhibition, % at 8 µM; 60,000 compounds, 0.61% hits; purified JNK3 kinase activity, HTS; in the data active = inhibition above about 17%;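 also: 0% = DMSO and 100% = reference inhibitor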
ROCK2 inh: ROCK2 (human) kinase inhibition. 60,000 compounds, 0.35% hits. purified ROCK2, Kinase-Glo ATP depletion luminescence. inhibition, % at 6 µM. AID 604. O75116;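 active = inhibition above the screen-wide mean inhibition plus 3 SD, cut at about 18% in these data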;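 also: plate controls were DMSO wells for no effect and Y-27632 control wells after no-enzyme background subtraction for full effect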
PKA inh: PKA (human) kinase inhibition; 65,000 compounds, 0.1% hits; inhibition, % at 6 µM; PKA Kemptide phosphorylation, Kinase-Glo ATP luminescence;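 active = inhibition above the screen-wide mean inhibition plus 3 SD, cut at about 21% in these data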
DUSP1 inh: inhibitors of human MKP-1 phosphatase; P28562; recombinant MKP-1, OMFP hydrolysis fluorescence; inhibition, %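 (compounds tested at a single concentration somewhere between 10 and 100 µM)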; 65,000 compounds, 0.15% hits; AID 374;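 active = inhibition above about 50%, limit read from the data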;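 also: 0% = DMSO max control wells and 100% = wells with enzyme stopped by NaOH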
Hsp90 inh: displaces geldanamycin probe from tumor Hsp90; P07900; NCI-N417 lysate Hsp90, Cy3B-geldanamycin FP displacement; inhibition, % at 30 µM; 64,000 compounds, 0.35% hits; AID 429;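 active = inhibition above 50%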;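 also: 0% = tracer plus lysate wells and 100% = tracer alone without lysate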
Active calls of the source: *.

`Cn1cnc2c(NC3CCCC3)ncnc21` gave Hsp90 inh 0.
For Cc1ccc(Cl)cc1N1CCN(C(=O)c2cn(C)c(=O)c3c2c2ccccc2n3C)CC1 the results were Cdc25B block -8, JNK3 inh -3, ROCK2 inh 9, PKA inh 7, DUSP1 inh 35 and Hsp90 inh -4.
`COCc1cc(C)nc(SCC(=O)c2ccc(O)c(O)c2)c1C#N` gave Cdc25B block -11, JNK3 inh -3, ROCK2 inh 4, PKA inh 12, DUSP1 inh 21 and Hsp90 inh 29.
`CC1=CC(C#N)(C#N)C(C#N)(C#N)C(c2ccccc2)N1` (centres undefined) gave Cdc25B block -4, JNK3 inh 0, ROCK2 inh -1, PKA inh 1, DUSP1 inh -7 and Hsp90 inh 51*.
CCCn1c(=O)c2[nH]c(-c3ccc(OCC(=O)Nc4ccc(C#N)cc4)cc3)nc2n(CCC)c1=O was read as Hsp90 inh -1.
c1ccc2nc3c(nc2c1)c1ccccc1n3CCN1CCOCC1 was read as Cdc25B block -5, JNK3 inh 18*, ROCK2 inh 1, PKA inh 7, DUSP1 inh 9 and Hsp90 inh -22.
Screening N#CC1=C(N)Oc2n[nH]c(-c3ccccc3)c2C1c1cccnc1 (centres undefined) returned Cdc25B block -3, JNK3 inh 0, ROCK2 inh -1, PKA inh -1, DUSP1 inh -1 and Hsp90 inh -1.
O=C1NC(=O)c2cc(NC(=O)C3CCCCC3)ccc21 was read as Cdc25B block 4, JNK3 inh 0, ROCK2 inh 18*, PKA inh 6, DUSP1 inh -30 and Hsp90 inh 3.
Screening CSc1nc(N)c2ncn([C@@H]3O[C@H](COP(=O)(O)OP(=O)(O)O)[C@H](O)C3O)c2n1 (some centres undefined) returned Hsp90 inh -2.
For COc1cccc2c1C(=O)c1c(O)c3c(c(O)c1C2=O)C[C@@](O)(C(C)=O)C[C@@H]3O[C@H]1C[C@H](N)[C@H](O)[C@H](C)O1 the results were Cdc25B block -1, JNK3 inh -15, ROCK2 inh -11, PKA inh -8, DUSP1 inh 6 and Hsp90 inh 80*.
Screening CC(=O)c1ccc(NC(=O)CSc2nnc(Cc3cccn3C)n2-c2ccc(F)cc2)cc1 returned Cdc25B block -8, JNK3 inh 3, ROCK2 inh 2, PKA inh 3, DUSP1 inh 17 and Hsp90 inh 87*.
For CN(c1ccc(C(=O)Nc2nccs2)cc1)S(=O)(=O)c1ccccc1 the results were Cdc25B block -7, JNK3 inh 28*, ROCK2 inh 4, PKA inh 10, DUSP1 inh -7 and Hsp90 inh 0.
`COc1cc(C)nc(NC(=O)COc2ccc(Cl)cc2C)n1` gave Cdc25B block 5, JNK3 inh -5, ROCK2 inh -4, PKA inh -4, DUSP1 inh 7 and Hsp90 inh -5.
Screening Fc1ccc(CNc2ncnc3c2cnn3-c2ccccc2)cc1 returned Cdc25B block 1, JNK3 inh 6, ROCK2 inh 0, PKA inh 2, DUSP1 inh -9 and Hsp90 inh -1.
`Cc1c(N=CC=Nc2c(C)n(C)n(-c3ccccc3)c2=O)c(=O)n(-c2ccccc2)n1C` gave Cdc25B block 1, JNK3 inh -7, ROCK2 inh 0, PKA inh -2, DUSP1 inh 6 and Hsp90 inh -3.
For O=C(Cn1nnc(-c2ccccc2)n1)OCc1ccccc1 the results were Cdc25B block 72*, JNK3 inh -1, ROCK2 inh 5, PKA inh 6, DUSP1 inh -1 and Hsp90 inh -1.
For Cc1cccc(-n2ncc3c(NCc4ccccc4)ncnc32)c1 the results were Cdc25B block -4, JNK3 inh 14, ROCK2 inh -2, PKA inh -5, DUSP1 inh -1 and Hsp90 inh 2.
Screening CCCCOc1ccc(C(=O)Nc2ccncc2)cc1 returned Cdc25B block -3, JNK3 inh 3, ROCK2 inh 14, PKA inh 12, DUSP1 inh 2 and Hsp90 inh -1.
`CN(C)c1ccc(C2N(c3cccc(Cl)c3)C(=O)C3CCCN32)cc1` (centres undefined) gave Cdc25B block -12, JNK3 inh -1, ROCK2 inh 6, PKA inh 4, DUSP1 inh -8 and Hsp90 inh -1.
`O=S(=O)(c1ccc2c(c1)OCCO2)N1CCC(n2nnc3cc(F)ccc32)CC1` gave Cdc25B block 2, JNK3 inh 4, ROCK2 inh 4, PKA inh 7, DUSP1 inh 4 and Hsp90 inh -2.
COC(=O)c1cc(NC2c3ncccc3C(=O)N2Cc2ccccc2)cc(C(=O)OC)c1 (centres undefined) was read as Cdc25B block -27, JNK3 inh 2, ROCK2 inh 1, PKA inh 7, DUSP1 inh 32 and Hsp90 inh 2.
Screening CCN(CC)CCCNc1cc(OC)cc2ccc(OC)nc12 returned Hsp90 inh 67*.
`CC(=NCc1ccco1)c1c(O)n(C2CCCCC2)c(=O)[nH]c1=O` gave Cdc25B block 9, JNK3 inh 4, ROCK2 inh 2, PKA inh -2, DUSP1 inh -2 and Hsp90 inh -10.
OC[C@H]1O[C@@H](n2cnc3c(Nc4ccccc4)ncnc32)C(O)[C@H]1O (some centres undefined) was read as Hsp90 inh 2.
`CCOC(=O)CCCc1sc(N)nc1-c1[nH]c(=O)[nH]c1C` gave Cdc25B block -7, JNK3 inh 25*, ROCK2 inh -2, PKA inh -4, DUSP1 inh 1 and Hsp90 inh 0.
Fc1cc2nccnc2cc1N1CCSCC1 was read as Cdc25B block -3, JNK3 inh 23*, ROCK2 inh 10, PKA inh 12, DUSP1 inh 1 and Hsp90 inh -5.
Screening O=C(Nc1ccc(N2C(=O)C3C4C=CC(C4)C3C2=O)cc1)Nc1nncs1 (centres undefined) returned Cdc25B block -10, JNK3 inh 3, ROCK2 inh 3, PKA inh 3, DUSP1 inh -2 and Hsp90 inh 0.
`COc1cc(/C=C(\C#N)C(=O)c2ccc(O)c(O)c2)cc(I)c1O` gave Hsp90 inh 73*.
Screening O=C(Nc1nncs1)c1ccc(N2C(=O)C3C4C=CC(C4)C3C2=O)cc1 (centres undefined) returned Cdc25B block -3, JNK3 inh 17*, ROCK2 inh 6, PKA inh 6, DUSP1 inh -3 and Hsp90 inh 0.
Screening NCCNS(=O)(=O)c1cccc2cnccc12 returned Hsp90 inh 0.
For CCC(=O)N1CCNC(=O)C1CC(=O)Nc1ccc(C)c(Cl)c1 (centres undefined) the results were Cdc25B block -5, JNK3 inh -4, ROCK2 inh -5, PKA inh -2, DUSP1 inh 8 and Hsp90 inh -4.
Screening C[C@H](Cc1ccc(O)c(O)c1)[C@@H](C)Cc1ccc(O)c(O)c1 returned Hsp90 inh 98*.
`CCOc1cc(C2C(C#N)=C(N)Oc3n[nH]c(-c4ccccc4)c32)ccc1O` (centres undefined) gave Cdc25B block 65*, JNK3 inh 1, ROCK2 inh 2, PKA inh 3, DUSP1 inh 14 and Hsp90 inh 1.
